# Bioassay records (PubChem)
# FMDV inh: High Throughput Screening for Foot and Mouth Disease Virus Antivirals. hit rate 1.2% among 410,000. AID 1159524, 2015. Potency, µM (titrated, usually from 57.9 µM), for the others: at the highest dose activity change, negative = inhibition, usual class: inhibitors. FMDV antiviral cell-based qHTS; calls by dose curve; tested in HEK293T cells; also: read-out not given here; potency is read from the fitted curve at half-maximal effect; nearly all actives have a fitted effect of over 45% in size
# MARV entry inh: qHTS for inhibitors of binding or entry into cells for Marburg Virus. Potency, µM (highest dose often 37.8 µM), for the others: top-dose activity change, negative = inhibition, most hits filed as inhibitors. Marburg virus pseudotyped entry inhibition, cell reporter. hit rate 1.8% among 300,000; calls by dose curve; tested in HEK293 cells; also: potency is read from the fitted curve at half-maximal effect
# LASV entry inh: qHTS for Inhibitors of binding or entry into cells for Lassa Virus. AID 540256, 2011. Lassa virus pseudotype entry inhibition, cell reporter. Potency, µM (titrated, usually from 37.9 µM), without a hit: at the highest dose activity change, negative = inhibition, usual class: inhibitors. hit rate 1.2% among 300,000; calls by dose curve; tested in HEK293 cells; also: potency is read from the fitted curve at half-maximal effect; nearly all actives have a fitted effect of over 50% in size
# HCMV antiviral: qHTS Assay for inhibitors of the human cytomegalovirus (HCMV). HFF cells, HCMV-luciferase reporter, 72 h; stronger effect = lower value. activity change, negative = inhibition, % at 57.5 µM. hit rate 4.5% among 410,000. AID 1259415, 2018; in the data active = activity change below about -60%; inconclusive = no clear call, values can overlap the other calls; inactive = above about -39%
#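 Cell-based, HFFs, 1000 cells/well, 16 h 37C; cpds in DMSO + HCMV-luc, MOI 1 PFU/cell; 72 h 37C; OneGlo luminescence after 5 min RT; norm. to buffer vs Salinomycin 10uM.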
# The depositor's hits bear a star; ? = inconclusive; / = no result shown; [ ] = dose if it differs, or a comment. Only some compounds are listed: those with a hit (about 6.2% of all), similar ones and a draw of the others. % is scaled to controls: 0 for no effect and ±100 for the full control effect.
SMILES,FMDV inh,MARV entry inh,LASV entry inh,HCMV antiviral
Cc1cc(C)n2ncc(C(=O)NCc3ccc(Cl)cc3)c2n1,8.3%,-7.1%,-37.6%,33.3
O=C1C(=O)N(Cc2cccc([N+](=O)[O-])c2)c2ccccc21,-20.4%,11.2µM*,?,-39.2
CCOc1cc(N2CCOCC2)c(OCC)cc1NC(=O)Cc1ccccc1,-2.3%,16.6%[46.1 µM],-17.6%[46.1 µM],-20.0
COc1cc(NC(=O)CSc2nc(=O)n(CCCN3CCOCC3)c3c2CCC3)cc(OC)c1,-8.0%,13.9%,5.8%,10.2
O=C(Nc1nc2ccccc2s1)c1cnccn1,/,6.51µM*,?,126.3
Cc1c(Cl)cccc1NC(=S)NNc1ncc(C(F)(F)F)cc1Cl,-18.5%,20.6µM*,?,-102.5*
O=C(CNC(=O)c1cccs1)OCC(=O)c1ccc(Br)cc1,-18.5%,7.5%[46.1 µM],12.3%,-5.1
Cc1sc(N/N=C/c2cccs2)nc1-c1ccccc1,-14.3%,7.94µM*,?,?
COc1cccc(N2CCN(C(=O)CC(C)(C)CC3=NS(=O)(=O)c4ccccc4N3)CC2)c1,?,-17.5%[46.1 µM],?,-71.6*
O=C(O)c1ccc(CSc2nc3ccccc3c(=O)n2-c2ccccc2)cc1,-5.0%,/,/,28.0
CC(C)N=C1NN=C(c2cccs2)C(CC(=O)O)S1 (stereo not drawn),1.5%,25.9%,-1.7%,-26.6
O=C(CN(Cc1cccs1)C(=O)CSc1nnc(COc2ccccc2)o1)NC1CCCCC1,39.8µM*,?,?,2.5
CC(=O)Nc1ccc2c(c1)CCCN2C(=O)c1ccccc1,-1.6%,24.8%,3.6%,36.6
CC1(C(=O)NC2CCCCC2)CCC(=O)N1Cc1cccnc1 (stereo not drawn),6.8%,/,/,-81.9*
CC(C)(C)C1CCC(OCC(O)CN2CCN(c3ccccn3)CC2)CC1 (stereo not drawn),?,?,?,-69.2*
O=C(Cc1ccccc1)OCC(=O)N1CCN(S(=O)(=O)c2ccc(Cl)cc2)CC1,-22.9%,16.9%[46.1 µM],18.0%,?
COc1ccc(/C=C/C(=O)Nc2ccc(C)c(S(=O)(=O)N3CCOCC3)c2)cc1,?,/,/,-95.1*
CNc1nc2cc([N+](=O)[O-])c([N+](=O)[O-])cc2nc1NC,?,7.94µM*,-28.1%,-85.8*
O=C(Nc1ccc2cn[nH]c2c1)c1c(Cl)cccc1Cl,-8.6%,10.4%,15.1%,-94.3*
COc1cc(/C=C2/NC(=O)N(Cc3ccccc3F)C2=O)cc(OC)c1O,-7.6%,1.0%[46.1 µM],?,-32.5
COc1ccccc1OCC(=O)N1CC2(C)CC1CC(C)(C)C2 (stereo not drawn),-9.8%,6.1%,-2.3%,42.3
CCOc1ccc2nc(NC(=O)c3cnccn3)sc2c1,16.5%,?,0.9%,10.0
CC(C)Cc1ccc(C(C)C(=O)Nc2ccccc2O)cc1 (stereo not drawn),?,?,?,-82.0*
CC(C)(CNC(=O)Cc1ccc(Cl)cc1Cl)N1CCCCC1,16.2%,?,-10.2%[46.1 µM],-3.4
C=CC[C@@H](CC(=O)N(CCO)Cc1ccccc1)C(=O)N[C@H](COC(=O)[C@@H](CC=C)Cc1ccc(F)cc1)Cc1c[nH]c2ccccc12,?,/,/,3.0
SMILES,FMDV inh,MARV entry inh,LASV entry inh,HCMV antiviral
N#CC1=C(SCC(=O)c2ccc(Br)cc2)NC2=C(C(=O)CCC2)[C@H]1c1ccco1,/,8.91µM*,/,/
COc1ccccc1NC(=O)C1=C(C)NC(=O)NC1c1ccccc1F (stereo not drawn),0.0%,/,/,-13.8
O=C(Nc1ccccn1)c1ccc(CN(c2ccccc2)S(=O)(=O)c2ccccc2)cc1,7.9%,?,?,?
CCn1c(Cc2ccccc2)n[nH]c1=S,-5.1%,/,/,-13.5
CCC1CCCCN1C(=O)CSc1nc(N)c(NC(=O)c2ccco2)c(=O)[nH]1 (stereo not drawn),-9.9%,/,/,3.8
COc1ccc(Cn2c(=O)oc3ccccc32)cc1OC,?,/,/,-33.2
CC(=O)NC(Cc1cccc(C)c1)C(=O)NC1CCN(C(=O)c2ccc([N+](=O)[O-])cc2)CC1 (stereo not drawn),16.8%,-0.6%,-6.2%,-74.4*
Nc1nccc(-c2ccc(-n3cnc4ccccc43)cc2)n1,14.0%,?,22.0%,-70.2*
Cc1[nH]c2ccccc2c(=O)c1C(=O)/C=C/c1ccccc1,12.6µM*,/,/,-97.2*
